Out of some 1,300 compounds screened, about 40 (3%) were called active. Rule as the data show it: active = inhibition above about 30%; inactive = the rest. What follows is part of a selection rich in actives, with near analogues and random picks from the rest.
Target: fMet-Leu-Phe receptor (Homo sapiens) (UniProt P21462)
Test: human FPR1 ligand displacement screen – cell-based, flow cytometry, SAR analysis, primary screen (AID 722)
Conditions: FPR-expressing cells, fluorescent ligand binding inhibition, stronger effect = higher value, concentration not given here

fMet-Leu-Phe receptor (Homo sapiens), sequence (P21462 whole entry, looked up): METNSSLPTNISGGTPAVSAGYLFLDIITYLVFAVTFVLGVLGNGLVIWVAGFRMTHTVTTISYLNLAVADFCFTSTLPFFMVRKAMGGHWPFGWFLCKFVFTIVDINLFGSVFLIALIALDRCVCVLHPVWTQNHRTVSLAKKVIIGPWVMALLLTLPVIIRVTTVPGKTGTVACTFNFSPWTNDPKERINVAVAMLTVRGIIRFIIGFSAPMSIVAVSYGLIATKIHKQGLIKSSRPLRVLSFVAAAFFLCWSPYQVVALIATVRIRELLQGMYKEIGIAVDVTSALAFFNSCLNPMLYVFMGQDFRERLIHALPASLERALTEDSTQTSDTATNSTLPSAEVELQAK

inhibition, active:
CCc1cc2c(=O)c(-c3nc4ccccc4n3C)c(C)oc2cc1OC(C)=O 78.9%
CCCCCCOc1cccc(N2C(=O)C(=O)/C(=C(\O)c3ccccc3)C2c2cccc(F)c2)c1 (stereo not drawn) 56.3%
COc1cc(C2C(C(C)=O)=C(O)C(=O)N2c2ccc(Br)cc2)ccc1O (stereo not drawn) 35.8%
COc1ccc(C2C(C(=O)c3cc4ccccc4o3)=C(O)C(=O)N2CCN(C)C)cc1OC (stereo not drawn) 66.9%
O=C(O)CCCN1C(=O)C(=O)/C(=C(/O)c2ccccc2)C1/C=C/c1ccccc1 (stereo not drawn) 44.6%
COc1ccc(C2C(C(=O)c3ccco3)=C(O)C(=O)N2CCN2CCOCC2)c(OC)c1 (stereo not drawn) 49.5%
O=C(Oc1ccc2c(=O)c(-c3ccccc3Cl)c(C(F)(F)F)oc2c1)c1cccs1 70%
COc1cc(C2C(C(=O)c3cc4ccccc4o3)=C(O)C(=O)N2CCN(C)C)ccc1O (stereo not drawn) 88.7%
COc1ccc(C2/C(=C(\O)c3ccccc3)C(=O)C(=O)N2CCCn2ccnc2)c(OC)c1 (stereo not drawn) 79.1%
COc1ccccc1-c1c(C(F)(F)F)oc2cc(OC(=O)c3ccco3)ccc2c1=O 59%
Cc1sc2c(c1C)c(=O)n(Cc1ccccc1)c(=O)n2Cc1ccccc1F 38.5%
Cc1nc2c(-c3ccc(Cl)cc3)c(C(F)(F)F)[nH]n2c(=O)c1Cc1ccccc1 50.1%
COc1ccc(C2/C(=C(\O)c3ccccc3)C(=O)C(=O)N2c2cccc(Cl)c2)c(OC)c1 (stereo not drawn) 47.6%
COCCCN1C(=O)C(=O)/C(=C(/O)c2ccccc2)C1c1ccc(C(C)C)cc1 (stereo not drawn) 54.4%
O=C1NC(c2ccc(Br)cc2)/C(=C(\O)c2ccc(Cl)cc2)C1=O (stereo not drawn) 46.3%
CC(=O)C1=C(O)C(=O)N(CCc2c(C)[nH]c3ccccc23)C1c1cccc(F)c1 (stereo not drawn) 65.2%

inhibition, inactive:
O=C1C(=O)N(CCN2CCOCC2)C(c2cccc(Br)c2)/C1=C(\O)c1ccccc1 (stereo not drawn) 1.8%
COc1ccccc1CN1C(=O)c2nccnc2C1=O 1.8%
COc1ccccc1-c1c(C(F)(F)F)oc2cc(OC(=O)N3CCOCC3)ccc2c1=O 9.4%
COc1cccc(C(=O)/C=C(\Nc2sc3c(c2C#N)CCC3)C(=O)O)c1 -24.9%
COc1ccc(C2C(C(=O)c3cccs3)=C(O)C(=O)N2Cc2cccnc2)cc1 (stereo not drawn) -9.5%
COc1ccc(C2C(C(=O)c3ccco3)=C(O)C(=O)N2CCN2CCOCC2)cc1 (stereo not drawn) 2.9%
Cc1nc2c(-c3ccc(Cl)cc3)c[nH]n2c(=O)c1Cc1ccccc1 -1.4%
CC(C)CN1C(=O)c2ccccc2C(C(=O)N2CCCC2)C1c1cccs1 (stereo not drawn) 4.5%
COc1cc(C2C(C(=O)c3cc4ccccc4o3)=C(O)C(=O)N2CCN(C)C)cc(OC)c1OC (stereo not drawn) -6.9%
Cc1ccc(/C(O)=C2\C(=O)C(=O)NC2c2ccc(C)cc2)cc1 (stereo not drawn) -7.7%
CC(C)c1ccc(C2/C(=C(\O)c3ccc(F)cc3)C(=O)C(=O)N2CCCN2CCOCC2)cc1 (stereo not drawn) -6%
C=CCC(CC=C)(NC(=O)c1cccc(C)c1)c1ccccc1 0.8%
O=C(c1ccccc1F)N(Cc1ccco1)Cc1ccccc1F 9.3%
COc1ccc(C(=O)Oc2ccc3c(=O)c(-c4ccc(OC)c(OC)c4)c(C(F)(F)F)oc3c2)cc1 9.4%
COc1cccc(C2/C(=C(/O)c3ccc(Cl)cc3)C(=O)C(=O)N2c2ccc(C)c(Br)c2)c1 (stereo not drawn) 0.2%
COCCCN1C(=O)C(=O)/C(=C(/O)c2ccc(C)cc2)C1c1ccc(C(C)C)cc1 (stereo not drawn) 2.7%
COCCCN1C(=O)C(=O)/C(=C(/O)c2ccccc2)C1c1ccc2c(c1)OCO2 (stereo not drawn) -1.2%
COCCN1C(=O)C(=O)/C(=C(/O)c2ccccc2)C1c1ccc(OC)cc1OC (stereo not drawn) 10.5%
O=C1C(=O)N(Cc2cccnc2)C(c2ccc(Br)cc2)/C1=C(\O)c1ccc(F)cc1 (stereo not drawn) -5.5%
Fc1cccc(-c2nn(CN3CCCCC3)c(=S)n2-c2ccccc2)c1 4.7%
COc1ccc(C2SCC(=O)N2c2ccc(Br)cc2)cc1 (stereo not drawn) 1.9%
COc1ccc(OC)c(C2/C(=C(\O)c3ccccc3)C(=O)C(=O)N2c2nc3ccccc3s2)c1 (stereo not drawn) -1.7%
O=C(O)CCCN1C(=O)C(=O)/C(=C(/O)c2ccccc2)C1c1ccc(F)cc1 (stereo not drawn) 5.5%
COc1ccc(C2/C(=C(/O)c3ccccc3)C(=O)C(=O)N2CCO)c(OC)c1 (stereo not drawn) -12.1%
COc1cccc(C(=O)N(Cc2ccco2)Cc2ccccc2F)c1 -2.3%
Cc1[nH]n2c(=O)cc(Cc3ccccc3)nc2c1-c1ccccc1 6.8%
COc1cccc(OC)c1C(=O)Oc1ccc2c(=O)c(-c3ccc(Cl)cc3)c(C(F)(F)F)oc2c1 4.7%
Cc1ccc(/C(O)=C2\C(=O)C(=O)N(CC3CCCO3)C2c2ccc([N+](=O)[O-])cc2)cc1 (stereo not drawn) -3.9%
CCc1cc2c(=O)c(-c3nc4ccccc4n3C)c(C)oc2cc1O -2.5%
O=C(C1=C(O)C(=O)N(CCCN2CCOCC2)C1c1ccco1)c1ccco1 (stereo not drawn) -4.4%
O=C(O)COc1ccc(N2C(=O)C(=O)/C(=C(\O)c3ccccc3)C2c2cccc(F)c2)cc1 (stereo not drawn) -6.1%
COC(=O)c1c(NC(=O)c2ccoc2C)sc(C)c1C 5.4%
CCOC(=O)c1c(NC(=O)c2ccc(F)cc2)sc(C)c1C -3.4%
N#CCn1c(=O)n(Cc2ccccc2)c(=O)c2oc3ccccc3c21 -0.8%
O=C(Oc1ccc2c(=O)c(Oc3ccccc3Cl)c(C(F)(F)F)oc2c1)c1cccs1 -8.1%
COC(=O)c1c(NC(=O)c2cccc(Br)c2)sc2c1CCCC2 -4.7%
O=C1C(=O)N(Cc2cccnc2)C(c2ccc(Br)cc2)/C1=C(\O)c1ccccc1 (stereo not drawn) -0.7%
O=C(c1ccccc1)N(Cc1ccco1)Cc1ccco1 7.4%
COc1ccc(N(C(=O)c2cccnc2)S(=O)(=O)c2cccs2)cc1 13%
Cc1ccc(C)c(Cn2c(=O)cc(C)c3c(C)nn(-c4cccc(F)c4)c32)c1 -2.2%
COc1cc(C2C(C(=O)c3cc4ccccc4o3)=C(O)C(=O)N2CCCN(C)C)cc(OC)c1OC (stereo not drawn) 14.6%
CCOc1ccccc1C1CC(=O)NC2=C1C(=O)CC(c1ccccc1Cl)C2 (stereo not drawn) -7.2%
COc1ccc(Oc2c(C(F)(F)F)oc3cc(OC(=O)c4ccco4)ccc3c2=O)cc1 9.6%
CCc1ccc(C(=O)CSc2nc3nc(C)cc(C)c3c(=O)[nH]2)cc1 5.9%
Cc1onc(-c2ccccc2Cl)c1C(=O)Oc1cccc(F)c1 3.6%
Cc1onc(-c2c(Cl)cccc2Cl)c1C(=O)N1CCC(C)CC1 5.9%
COc1ccc(C2/C(=C(\O)c3ccc(F)cc3)C(=O)C(=O)N2c2nnc(C)s2)cc1 (stereo not drawn) 4.6%
O=C1C(=O)N(c2nncs2)C(c2ccc(F)cc2)/C1=C(\O)c1ccccc1 (stereo not drawn) 5.9%
O=C(C1=C(O)C(=O)N(CCCn2ccnc2)C1c1cccc(Br)c1)c1ccco1 (stereo not drawn) 0.3%
CCc1c(C)nc2c(C#N)c[nH]n2c1=O 0.5%
CCOC(=O)c1c(NC(=O)c2ccco2)sc2c1CCC(C)C2 (stereo not drawn) -0.4%
Cc1ccc(N2C(=O)CSC2c2ccc(C(C)C)cc2)cc1 (stereo not drawn) -5.6%
COc1ccc(C2NC(=O)C(=O)/C2=C(\O)c2ccc(Cl)cc2)cc1 (stereo not drawn) -4.8%
CCOc1ccc(/C(O)=C2\C(=O)C(=O)N(CCN3CCOCC3)C2c2ccc(Br)cc2)c(C)c1 (stereo not drawn) -1.7%
O=C(C(Cc1ccccc1)N1Cc2ccccc2C1=O)N1CCCCCC1 (stereo not drawn) 0.8%
O=C1C(=O)N(CCCN2CCOCC2)C(c2cccnc2)/C1=C(\O)c1ccccc1 (stereo not drawn) -3.2%
COc1cccc(C2C(C(=O)c3cc4ccccc4o3)=C(O)C(=O)N2CCCN(C)C)c1 (stereo not drawn) -4.2%
CCc1ccc(C2/C(=C(/O)c3ccc(OC)cc3)C(=O)C(=O)N2CCc2c[nH]c3ccccc23)cc1 (stereo not drawn) 3%
CCN1CCC2(CC1)N=C(c1ccccc1)C(=S)N2C(=O)c1ccccc1 2.1%
O=C(C1=C(O)C(=O)N(CCCn2ccnc2)C1c1ccc(Cl)cc1Cl)c1ccco1 (stereo not drawn) 1.7%
Cc1ccc(C2/C(=C(/O)c3ccccc3)C(=O)C(=O)N2Cc2cccnc2)cc1 (stereo not drawn) 5.2%
CC(=O)C1=C(O)C(=O)N(Cc2ccco2)C1c1ccc(Br)cc1 (stereo not drawn) -1.5%
CC(=O)C1=C(O)C(=O)N(CCN2CCOCC2)C1c1ccc([N+](=O)[O-])cc1 (stereo not drawn) 5.7%
Cc1ccc(/C(O)=C2\C(=O)C(=O)NC2c2ccc(F)cc2)cc1 (stereo not drawn) 10%
CCOC(=O)c1cc2ccccc2n1CC(=O)c1ccccc1 -0.2%
O=C(c1cccs1)N1c2ncnn2C2(CCCCC2)[C@@H]2CCCC[C@@H]21 0.9%
COc1ccc(-c2c(C(F)(F)F)oc3cc(OC(=O)c4ccc(C)cc4)ccc3c2=O)cc1OC -0.2%
COc1ccc(C2/C(=C(\O)c3ccccc3)C(=O)C(=O)N2CCN2CCOCC2)c(OC)c1 (stereo not drawn) 17%
O=C1C(=O)N(CCN2CCOCC2)C(c2cccs2)/C1=C(\O)c1ccc(S(=O)(=O)N2CCOCC2)cc1 (stereo not drawn) -1.3%
CCOC(=O)C(C#N)C(c1ccc2c(c1)OCO2)c1ccccc1OC (stereo not drawn) -0.7%
CCOC(=O)c1cc(C)sc1NC(=O)c1ccc(OC)cc1 -6.6%
O=C1C(=O)N(Cc2cccnc2)C(c2ccccc2Cl)/C1=C(\O)c1ccccc1 (stereo not drawn) 1.8%
COc1ccc(/C(O)=C2/C(=O)C(=O)N(CCCn3ccnc3)C2c2ccc(O)c(OC)c2)cc1 (stereo not drawn) -11%
Cn1c(NCCO)nc2c1c(=O)n(Cc1cccc(F)c1)c(=O)n2C 6.7%
CCOc1ccccc1C(=O)N(Cc1cccs1)c1ccc(C)cc1 5.8%
Cc1ccc(CN(Cc2ccco2)C(=O)c2cccc(C)c2)cc1 -4.5%
O=C(C1=C(O)C(=O)N(c2nncs2)C1c1ccccc1F)c1cccs1 (stereo not drawn) -6.8%

— PubChem BioAssay AID722 (NMMLSC, 2007)
